Sampled rows, rich in hits. Any-hit rate of the full collection: about 3.5%.
UHRF1 MBD2 ctr = blocks human UHRF1 binding to methylated DNA. UHRF1 binding to methylated oligo, TR-FRET. Q96T88. inhibition, % at 4.4 µM. actives 0.75% (n = 370,000); in the data active = inhibition above about 21%;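 also: UHRF1 SRA domain binding a hemimethylated CpG hairpin DNA probe; 0% = median of test compound wells and 100% = reference inhibitor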
MBD2 DNA inh = blocks human MBD2 binding to methylated DNA | Q9UBB5 | actives 0.31% (n = 370,000) | inhibition, % at 4.4 µM | TR-FRET, MBD2 binding to methylated oligonucleotide | AID 686964; in the data active = inhibition above about 13%
Target sequence (Q9UBB5 whole entry, looked up): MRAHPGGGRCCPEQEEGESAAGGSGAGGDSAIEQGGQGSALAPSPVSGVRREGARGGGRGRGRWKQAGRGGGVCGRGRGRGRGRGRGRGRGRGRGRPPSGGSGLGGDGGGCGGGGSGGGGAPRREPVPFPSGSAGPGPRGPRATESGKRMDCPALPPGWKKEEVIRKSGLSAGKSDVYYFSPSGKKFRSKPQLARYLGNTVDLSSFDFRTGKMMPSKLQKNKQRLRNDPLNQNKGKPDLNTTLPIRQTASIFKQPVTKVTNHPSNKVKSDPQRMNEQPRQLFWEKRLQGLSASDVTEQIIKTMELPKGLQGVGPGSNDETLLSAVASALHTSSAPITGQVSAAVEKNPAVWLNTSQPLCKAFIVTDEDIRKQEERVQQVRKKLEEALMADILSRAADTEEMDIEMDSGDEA
LEDGF integ inh = blocks HIV-1 LEDGF/p75-dependent DNA integration. TR-FRET IN-LEDGF/p75 DNA integration, Eu/Cy5. inhibition, % at 3.7 µM. actives 0.64% (n = 370,000);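 active = inhibition above the screen-wide mean plus 3 SD, cut at about 13% in these data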;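 also: signal is the Cy5 over europium emission ratio at 671 and 618 nm; 0% = plate median of compound wells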
PG9 Ab binder = binds the HIV-1 gp120 antibody PG9; actives 0.43% (n = 360,000); inhibition, % at 6.7 µM; TR-FRET gp120-PG9 antibody binding; in the data active = inhibition above about 8.5%
rCAG binder = r(CAG) repeat RNA binding; actives 1.3% (n = 370,000); inhibition, % at 3 µM; TO-PRO-1 dye displacement fluorescence;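 active = inhibition above the plate cutoff, the mean of all test compounds on that plate plus 3 SD, cut at about 35% in these data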;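 also: 0% = DMSO alone and 100% = 100 µM mitoxantrone as full dye displacement; higher means more dye released from RNA so lower well fluorescence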
DNMT1 block = DNMT1 (human) enzyme inhibition. P26358. DNMT1 molecular beacon, Hinp1I cleavage, fluorescence. inhibition (reported as % activation of signal), % at 10 µM. actives 0.83% (n = 360,000). AID 588458; in the data active = inhibition above about 50%
DNMT1 interf DR = beacon fluorescence artifact, dose response counter-screen. 200 tested, under 10 active. shares compounds with DNMT1 block. IC50, µM. molecular beacon fluorescence, spectral interference counter-screen; call rule not given here
DNMT1 inh conf = confirmation of human DNMT1 inhibitors; shares compounds with DNMT1 block; DNMT1 molecular beacon HinP1I cleavage, fluorescence; inhibition, % at 10 µM; actives 8% (n = 2,300); AID 602385;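 active = average inhibition of at least 30% in the single-concentration confirmation test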
Beacon interf = shows spectral interference in the DNMT1 beacon assay; shares compounds with DNMT1 block; activation (fluorescence interference), % at 10 µM; actives 1% (n = 2,300); DNMT1 molecular beacon spectral interference counterscreen, fluorescence 485/520; AID 602387;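 active = activation of at least 30% at 10 µM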;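 also: DNMT1 catalytic domain with a HinP1I cleavage step and a FAM/dabcyl DNA beacon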
PG9 binder conf = PG9 antibody binding, confirmed | shares compounds with PG9 Ab binder | TR-FRET PG9 antibody binding, biochemical | inhibition, % at 6.7 µM | actives 90% (n = 1,500) | AID 651571; in the data active = inhibition above about 9%
PGV04 Ab binding = binds control antibody PGV04 in PG9 binder counter-screen | shares compounds with PG9 Ab binder | TR-FRET PGV04 antibody-gp120 binding, biochemical | inhibition, % at 6.7 µM | actives 95% (n = 1,500) | AID 651604; in the data active = inhibition above about 9.5%
rCAG bind conf = r(CAG) RNA repeat binding, confirmation. shares compounds with rCAG binder. inhibition, % at 3 µM. actives 70% (n = 4,300). TO-PRO-1 dye displacement fluorescence. AID 652065;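 active = inhibition above a per-plate cutoff, the mean inhibition of sample wells plus 3 SD, cut at about 35% in these data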;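 also: loss of TO-PRO-1 fluorescence as compound displaces dye from 1x1 AA loop RNA; 0% = DMSO only wells and 100% = 100 µM mitoxantrone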
dCAG dye counter = counter-screen for rCAG RNA binders: DNA CAG dye complex inhibitors; shares compounds with rCAG binder; d(CAG) DNA oligo TO-PRO-1 dye displacement, fluorescence; inhibition, % at 3 µM; actives 94% (n = 4,300); AID 652068;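 active = inhibition above its plate's cutoff, the mean test-well inhibition plus 3 SD, cut at about 4.8% in these data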;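 also: 0% = DNA dye mix with DMSO and 100% = 100 µM mitoxantrone; hits displace the dye from DNA and so lower well fluorescence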
Starred values were filed as active, the others as inactive; x = no result given.

SMILES	UHRF1 MBD2 ctr	MBD2 DNA inh	LEDGF integ inh	PG9 Ab binder	rCAG binder	DNMT1 block	DNMT1 inh conf	Beacon interf	PG9 binder conf	PGV04 Ab binding	others
CC(=O)Nc1ccc(S(=O)(=O)Nc2nc3cc4c(cc3nc2Cl)OCCO4)cc1	-2	-4	2	13*	7	-3	x	x	26*	35*
O=C(O)CN1C(=O)/C(=C\c2cc(Br)ccc2OCc2ccc(Cl)cc2)SC1=S	-4	1	0	-2	88*	61*	56*	-9	x	x	DNMT1 interf DR=>99;rCAG bind conf=94*;dCAG dye counter=74*
COCOCCn1cc(CN2CCS(=O)(=O)N(Cc3ccc(-c4ccncc4)cc3)C(C(C)C)C2=O)nn1 (stereo unspecified)	-1	-1	-1	0	0	2	x	x	x	x
Cc1cc(NC(=O)c2cc(-c3ccccn3)nc3c(Cl)cccc23)no1	-3	-1	-1	33*	6	58*	0	0	42*	62*
COc1ccc(OCC(=O)Nc2ccc(S(=O)(=O)Nc3cc(C)on3)cc2)cc1	0	-3	4	-1	20	0	x	x	x	x
O=C(Nc1cc(Cl)ccc1N1CCOCC1)c1ccc(=O)[nH]c1	3	0	-1	0	2	8	x	x	x	x
CCOc1ncccc1C(=O)Nc1cc(S(=O)(=O)N2CCCCC2)ccc1Cl	0	3	2	1	1	1	x	x	x	x
COc1ccc(NS(=O)(=O)c2ccc(Cl)c(N)c2)cc1Br	-2	1	2	1	10	3	x	x	x	x
CCOc1ccc(NC(=S)N2CCN(S(=O)(=O)c3ccc(OC)cc3)CC2)cc1	1	0	-1	-1	1	1	x	x	x	x
O=C1NN(c2ccccc2)C(=O)/C1=C/c1ccc(Sc2cccc3ccccc23)o1	7	0	9	4	48*	66*	69*	-2	x	x	DNMT1 interf DR=>99;rCAG bind conf=92*;dCAG dye counter=68*
Cn1cc(S(=O)(=O)N2CCCC2)cc1C(=O)NCc1ccccc1Cl	-3	1	-2	-1	2	2	x	x	x	x
CC1=NN(c2ccccc2)C(=O)C1=Cc1ccccc1	16	5	12	-1	10	-4	x	x	x	x
Cc1nc(C(=O)Nc2ccccc2Cl)cc2c1[nH]c1ccccc12	-2	-9	1	22*	-57	50*	1	0	12*	26*
COc1ccc(CCn2c(O)cc3nn(-c4nc5ccccc5s4)c(=O)c-3c2C)cc1	2	6	3	-4	67*	79*	11	44*	x	x	rCAG bind conf=84*;dCAG dye counter=51*
C/C(=N/NC(=O)c1ccc(-c2ccccc2)cc1)c1cc(O)cc(O)c1	0	-3	-1	-2	7	-7	x	x	x	x
COc1ccc(C(=O)c2[nH]c(N)c(C(=O)NCCc3c[nH]c4ccccc34)c2-c2ccc(C(F)(F)F)cc2)cc1	0	0	-1	0	6	x	x	x	x	x
COC(=O)Cn1c(=NC(=O)c2sc3ccccc3c2Cl)sc2cc(S(N)(=O)=O)ccc21	2	3	-1	11*	-2	66*	3	-10	22*	28*
CCCCCc1ccc2cc(C#N)ccc2n1	-2	-1	5	-1	1	2	x	x	x	x
COc1ccccc1N(CC(=O)NCc1ccc2c(c1)OCO2)C(=O)CCC(=O)Nc1nccs1	0	-1	0	2	-2	0	x	x	x	x
COc1ccc(-c2ccc(NC(=O)c3ccc(Br)o3)cc2)nn1	-2	4	6	14*	-1	56*	5	4	13*	24*
Fc1ccc(/C=N/NC(=S)Nc2ccc(Cl)cc2Cl)cc1	-1	-2	2	0	6	6	x	x	x	x
CCNc1ccc(Br)cc(C(=O)/C=C/c2ccccc2Cl)c1=O	0	-2	12	2	46*	77*	8	8	x	x	rCAG bind conf=34;dCAG dye counter=15*
O=C(Nc1ccc2c(c1)C(=O)NC2=O)c1cccc(Cl)c1	0	-2	4	17*	4	28	x	x	28*	47*
COc1ccc(CSC2=C(C#N)C(=O)NC3(CCCCC3)S2)cc1	7	2	-6	-1	18	0	x	x	x	x
CC(=O)Nc1nc2ccc(S(=O)(=O)N3CCCCC3)cc2s1	1	3	2	-1	4	-1	x	x	x	x
SMILES	UHRF1 MBD2 ctr	MBD2 DNA inh	LEDGF integ inh	PG9 Ab binder	rCAG binder	DNMT1 block	DNMT1 inh conf	Beacon interf	PG9 binder conf	PGV04 Ab binding	others
Fc1cccc(-c2n[nH]c(=S)n2-c2ccccc2)c1	0	-3	-3	15*	0	0	x	x	4	9.5*
COc1cc(NC(=O)c2ccc(Cl)cc2Cl)ccc1-c1cc2ccccc2oc1=O	-1	7	0	12*	8	66*	-1	-2	23*	33*
Cc1ccc2nc(NC(=O)c3ccc(S(=O)(=O)N4CCCc5ccccc54)cc3)sc2c1	2	4	2	-1	2	95*	3	4	x	x
Cc1ccc(NC(=O)CCc2nnc3ccc(N4CCOCC4)nn23)cc1C	4	-6	3	-1	3	3	x	x	x	x
CNC(=O)c1ccccc1C1(O)c2ccccc2CCc2ccccc21	1	-1	-3	0	1	x	x	x	x	x
O=C(/C=C/c1ccco1)Nc1scc(-c2ccccc2)c1C(=O)O	20	4	2	-1	31	82*	13	1	x	x
O=C(Nc1cccc(S(=O)(=O)NC2=NCCC2)c1)c1cc(-c2ccco2)nc2ccccc12	30*	24*	17*	0	41*	99*	56*	-2	x	x	DNMT1 interf DR=>99;rCAG bind conf=43*;dCAG dye counter=25*

High-throughput results from PubChem.
